Measured values: the OligoGym collection
Note: reference of the scale not given here.

What follows are sequences tested against NPR1 (assay: pooled miR-30 sensor sort-seq; sequence = guide strand). Conditions: shRNA.
TTGTAGTTCAGTACAACCCTGA was tested, and the sensor-assay potency score (higher = more potent) was 0.392. For TTAGACTCCATTCTTGAGGCTG, the sensor-assay potency score (higher = more potent) was 0.316. With TCATTGGTGAGTGAGTACCGGA the sensor-assay potency score (higher = more potent) was -1.01. TTCTCCAGCTGCATCTTCCTGT gave a sensor-assay potency score (higher = more potent) of -0.0836. Work on TAGACTCCATTCTTGAGGCTGT yielded a sensor-assay potency score (higher = more potent) of 0.414. With TTTCGTGTCAGCTCAATGCGTT the sensor-assay potency score (higher = more potent) was 0.0994. In the case of TATAATATGCTGTCTTGGCAAA, the sensor-assay potency score (higher = more potent) is reported as -1.35. TTCGGTTCCACATCCGCTGAGT gave a sensor-assay potency score (higher = more potent) of 0.0187. For TTGTCCAGGATGTTGCTGCTGT, the sensor-assay potency score (higher = more potent) was -0.0226. In the case of TTCCTGTATATGAAGAAGGAGA, the sensor-assay potency score (higher = more potent) is reported as -1.29. ATACTCGTCCTTGACACCGAAG was tested, and the sensor-assay potency score (higher = more potent) was -1.26.

These sequences were tested against NPSR1 in the same assay as above. Conditions: shRNA.
TTCTTCTTTCTCCTCCATGTGG gave a sensor-assay potency score (higher = more potent) of -0.829. TAGCGCAGCCTCCTGGAGCTGA was tested, and the sensor-assay potency score (higher = more potent) was -0.612. With TTTGAGATGAGTCCTCGGTTAT the sensor-assay potency score (higher = more potent) was -1.18. With TTTTAATCCAAATAGTTCGGAT the sensor-assay potency score (higher = more potent) was -0.423. TTTCAGTGCAAGCCACTGGGGA showed a sensor-assay potency score (higher = more potent) of -0.49. With TTGGACAGTGTCCTCTTCCCAA the sensor-assay potency score (higher = more potent) was -1.13. TGAATCGCCAATTAATATCTGT gave a sensor-assay potency score (higher = more potent) of -0.0374.
